# Values without a mark were called inactive. Results filed as inconclusive are left out. Entries that show only a call come without a potency. The source made the active and inactive calls. Unless noted, calls come from the whole dose curve; as a rule, active = well fitted curve in the direction sought with a large enough effect; inconclusive = small, poorly fitted or top-dose-only effect, or another doubt; inactive = no such curve, though single readings can be large; an effect the other way counts as inactive or inconclusive.
# What was measured:
# [1] = P-glycoprotein substrates identified in KB-8-5-11 adenocarcinoma cell line, qHTS therapeutic library screen (AID 1346987); note: nearly all actives have a fitted effect of over 65% in size; note: potency is the fitted concentration of half-maximal effect
# Summary of the method: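 KB-8-5-11, a colchicine-selected P-gp-overexpressing KB-3-1 subline, was grown without colchicine for the assay. Cells were seeded at 500 cells/well, dosed in concentration-response and incubated 72 h at 37 degree C, 5% CO2. Viability was read by CellTiter-Glo luminescence.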
# [2] = NS1 protein of Zika virus - qHTS assay to identify small molecule inhibitors in human HEK 293 cells (AID 1347053); note: series mostly up to about 46 µM; nearly all actives have a fitted effect of over 55% in size
# Summary of the method: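 Following 20 h seeding, HEK 293 cells took compound, then 1 h later ZIKV MR766 (MOI = 0.5). Incubation ran 24 h at 37 C before TR-FRET detection of NS1; a drop in signal indicates inhibition.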
# [3] = qHTS of pediatric cancer cell lines to identify multiple opportunities for drug repurposing: Primary screen for TC32 cells (AID 1347089); note: nearly all actives have a fitted effect of over 60% in size
# Summary of the method: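 A viability screen of TC32 cells was run over 48 h, with primary MIPE doses spanning 0.78 nM–46 µM and NPC doses 0.59 nM–46 µM. ATP luminescence (CellTiter-Glo) served as the read-out.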
# [4] = qHTS of pediatric cancer cell lines to identify multiple opportunities for drug repurposing: Primary screen for DAOY cells (AID 1347090); note: series mostly up to about 46 µM; nearly all actives have a fitted effect of over 55% in size
# Summary of the method: (§1)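 Viability measured as metabolically active cells via CellTiter-Glo luminescence following 48 hours of compound exposure, 11-point dilutions in confirmatory testing. 500-1,000 cells/well plated 5 hours before dosing; controls were DMSO and 2.3 µM bortezomib.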
# [5] = qHTS of pediatric cancer cell lines to identify multiple opportunities for drug repurposing: Primary screen for SJ-GBM2 cells (AID 1347091)
# Summary of the method: as §1
# [6] = qHTS of pediatric cancer cell lines to identify multiple opportunities for drug repurposing: Primary screen for A673 cells (AID 1347092); note: nearly all actives have a fitted effect of over 45% in size; note: potency is the fitted concentration of half-maximal effect
# Summary of the method: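 Titration-based qHTS on A673 cells: MIPE compounds spanned 11 points (0.78 nM to 46 µM final), NPC compounds 8 points (0.59 nM to 46 µM final). Viability after 48 h was measured by ATP luminescence.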
# [7] = qHTS of pediatric cancer cell lines to identify multiple opportunities for drug repurposing: Primary screen for SK-N-MC cells (AID 1347093); note: series mostly up to about 46 µM
# Summary of the method: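 Metabolically active cells were quantified by ATP-dependent luminescence (CellTiter-Glo, 15 min at room temperature) following 48 h treatment. Cells had been plated at 500-1,000 per well and settled for 5 h beforehand.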
# [8] = target: T1, Tyrosine-protein phosphatase non-receptor type substrate 1 (Homo sapiens) + Leukocyte surface antigen CD47 (Homo sapiens) (UniProt P78324+Q08722); assay: CD47-SIRPalpha protein protein interaction - LANCE assay qHTS validation (AID 1347057; active = well fitted curve in the direction sought with a large enough effect in the signal ratio, with a control signal flat, not every such curve was filed as active; the % refers to the signal ratio; note: series mostly up to about 38 µM)
# Summary of the method: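 First, His-tagged CD47 and Eu-labelled anti-His antibody met the compound for 30 min; next, site-specifically biotinylated SIRPalpha was added for 30 min; finally streptavidin-APC was added before reading the TR-FRET ratio.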
# [9] = target: T1, Tyrosine-protein phosphatase non-receptor type substrate 1 (Homo sapiens) + Leukocyte surface antigen CD47 (Homo sapiens); assay: CD47-SIRPalpha protein protein interaction - HTRF assay qHTS validation (AID 1347058; active = well fitted curve in the direction sought with a large enough effect in the signal ratio, not every such curve was filed as active; the % refers to the signal ratio;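 note: recombinant soluble extracellular CD47 with His tag and biotinylated SIRPalpha domains; series mostly up to about 38 µM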)
# Summary of the method: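 TR-FRET read (Ch1/Ch2 ratio) of soluble extracellular CD47 and Avi-biotinylated SIRPalpha domains in PBS pH 7.4 with 0.05% IGEPAL; 7-point compound titration. Sequential 30 min room-temperature steps; non-biotinylated SIRPalpha as control inhibitor.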
# [10] = target: Parathyroid hormone/parathyroid hormone-related peptide receptor (Homo sapiens) (UniProt Q03431); assay: qHTS for PTHR1 Agonists: Optimization Screen against the NCGC LOPAC library (AID 1347079);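 note: GloSensor cAMP luminescence in HEK-293 GP2 cells expressing human PTHR1 with IBMX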
# Summary of the method: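 Agonist readout: GloSensor cAMP luminescence, read after 15 min at room temperature. HEK-293-derived GP2 line carries PTHR1; compounds tested as a titration for 1 hr at 37C in presence of IBMX. M-PTH (1-15) served as control.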
# T1 sequence (P78324 whole entry, looked up): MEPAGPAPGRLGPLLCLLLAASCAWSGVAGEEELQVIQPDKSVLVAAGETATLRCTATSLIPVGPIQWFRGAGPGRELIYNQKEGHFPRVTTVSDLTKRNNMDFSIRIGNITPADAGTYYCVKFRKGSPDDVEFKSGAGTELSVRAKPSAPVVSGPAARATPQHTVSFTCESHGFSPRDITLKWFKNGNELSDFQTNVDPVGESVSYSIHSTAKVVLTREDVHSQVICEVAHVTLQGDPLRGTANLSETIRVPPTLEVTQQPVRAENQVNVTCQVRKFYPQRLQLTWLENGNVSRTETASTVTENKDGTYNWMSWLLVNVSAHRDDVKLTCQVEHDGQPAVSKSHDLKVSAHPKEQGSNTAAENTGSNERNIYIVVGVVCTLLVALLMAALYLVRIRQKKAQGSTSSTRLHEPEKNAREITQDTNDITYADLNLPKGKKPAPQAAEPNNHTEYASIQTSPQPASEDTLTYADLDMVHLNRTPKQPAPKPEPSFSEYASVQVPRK
# T1 sequence (Q08722 whole entry, looked up): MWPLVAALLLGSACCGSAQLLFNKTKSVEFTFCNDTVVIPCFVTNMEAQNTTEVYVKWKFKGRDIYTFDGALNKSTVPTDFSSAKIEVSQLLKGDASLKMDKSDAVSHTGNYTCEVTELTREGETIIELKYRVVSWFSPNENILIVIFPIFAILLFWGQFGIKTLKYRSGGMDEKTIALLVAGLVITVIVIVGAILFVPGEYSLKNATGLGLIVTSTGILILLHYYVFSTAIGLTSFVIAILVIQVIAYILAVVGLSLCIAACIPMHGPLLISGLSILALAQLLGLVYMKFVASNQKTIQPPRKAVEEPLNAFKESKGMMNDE
# Sequence of Parathyroid hormone/parathyroid hormone-related peptide receptor (Homo sapiens) (Q03431 whole entry, looked up): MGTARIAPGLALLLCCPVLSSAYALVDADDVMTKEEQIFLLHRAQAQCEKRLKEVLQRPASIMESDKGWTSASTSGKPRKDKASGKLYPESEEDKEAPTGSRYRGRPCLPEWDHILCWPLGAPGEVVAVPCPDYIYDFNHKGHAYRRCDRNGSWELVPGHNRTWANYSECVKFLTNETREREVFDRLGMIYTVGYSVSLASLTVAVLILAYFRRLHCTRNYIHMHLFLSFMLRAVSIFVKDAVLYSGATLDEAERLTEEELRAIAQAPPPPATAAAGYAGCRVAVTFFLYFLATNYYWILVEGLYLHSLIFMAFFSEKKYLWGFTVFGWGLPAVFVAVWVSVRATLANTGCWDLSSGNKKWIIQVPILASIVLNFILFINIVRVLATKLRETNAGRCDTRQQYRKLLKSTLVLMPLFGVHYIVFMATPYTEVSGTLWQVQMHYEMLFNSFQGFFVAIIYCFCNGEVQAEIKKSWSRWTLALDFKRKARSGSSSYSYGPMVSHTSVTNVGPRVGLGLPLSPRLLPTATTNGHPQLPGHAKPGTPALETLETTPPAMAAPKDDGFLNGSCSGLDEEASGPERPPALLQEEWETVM
smiles,measurement,setting,value
O=C(O)c1ccccc1O,Potency,[1],inactive
same,Potency,[2],inactive
same,Potency,[3],inactive
same,Potency,[4],inactive
same,Potency,[5],inactive
same,Potency,[6],inactive
same,Potency,[7],inactive
Cc1cc2c(cc1S(N)(=O)=O)S(=O)(=O)CCC2,Potency,[1],inactive
same,Potency,[2],inactive
same,Potency,[3],inactive
same,Potency,[4],inactive
same,Potency,[5],inactive
same,Potency,[6],inactive
same,Potency,[7],inactive
COc1ccc(S(=O)(=O)Nc2nnc(CC(C)C)s2)cc1,Potency,[1],inactive
same,Potency,[2],inactive
same,Potency,[3],inactive
same,Potency,[4],inactive
same,Potency,[5],inactive
same,Potency,[6],inactive
same,Potency,[7],inactive
Nc1ccc(S(=O)(=O)NC(=O)c2ccccc2)cc1,Potency,[1],inactive
same,Potency,[2],inactive
same,Potency,[3],inactive
same,Potency,[4],inactive
same,Potency,[5],inactive
same,Potency,[6],inactive
same,Potency,[7],inactive
CCOc1nc2cccc(C(=O)O)c2n1Cc1ccc(-c2ccccc2-c2nn[nH]n2)cc1,Potency,[1],inactive
same,Potency,[2],inactive
same,Potency,[3],inactive
same,Potency,[4],inactive
same,Potency,[5],inactive
same,Potency,[6],inactive
CSc1ccc2c(c1)N(CCC1CCCCN1C)c1ccccc1S2 (centres undefined),Potency,[1],18.4 µM (active)
same,Potency,[2],inactive
same,outcome,[8],inactive
same,outcome,[9],inactive
same,Potency,[10],inactive
same,Potency,[6],21.1 µM (active)
O=S(=O)(O)NC1CCCCC1,Potency,[1],inactive
same,Potency,[2],inactive
same,Potency,[3],inactive
same,Potency,[4],inactive
same,Potency,[5],inactive
same,Potency,[6],inactive
same,Potency,[7],inactive
O=c1[nH]c(=O)c2[nH]c(=O)[nH]c2[nH]1,Potency,[1],inactive
same,"activity change, negative = inhibition",[2],-8.7% [at 9.2 µM]
same,"activity change, negative = cytotoxic",[3],-9.56% [at 9.17 µM]
same,"activity change, negative = cytotoxic",[4],-3.8% [at 9.22 µM]
same,"activity change, negative = cytotoxic",[5],1.34% [at 9.22 µM]
same,"activity change, negative = cytotoxic",[6],-14.8% [at 9.22 µM]
[O-][n+]1cccc(CO)c1,Potency,[1],inactive
same,Potency,[2],inactive
same,Potency,[3],inactive
same,Potency,[4],inactive
same,Potency,[5],inactive
same,Potency,[6],inactive
same,Potency,[7],inactive
CC1CC(OC(=O)C(O)c2ccccc2)CC(C)(C)N1C (centres undefined),Potency,[1],inactive
same,Potency,[2],inactive
same,Potency,[3],inactive
same,Potency,[4],inactive
same,Potency,[5],inactive
same,Potency,[6],inactive
same,Potency,[7],inactive
O=C1OC(OC(=O)c2cccnc2Nc2cccc(C(F)(F)F)c2)c2ccccc21 (centres undefined),Potency,[1],inactive
same,Potency,[2],inactive
same,Potency,[3],inactive
same,Potency,[4],inactive
same,Potency,[5],inactive
C/C(=C(\CCOP(=O)(O)O)SC(=O)c1ccccc1)N(C=O)Cc1cnc(C)nc1N,Potency,[1],inactive
same,"activity change, negative = inhibition",[2],3.35% [at 4.81 µM]
same,"activity change, negative = cytotoxic",[3],9.22% [at 4.81 µM]
same,"activity change, negative = cytotoxic",[4],7.92% [at 4.84 µM]
same,"activity change, negative = cytotoxic",[5],25.6% [at 4.84 µM]
same,"activity change, negative = cytotoxic",[6],-0.171% [at 4.84 µM]
same,"activity change, negative = cytotoxic",[7],-16.7% [at 4.84 µM]
Cc1ncc([N+](=O)[O-])n1CC(O)CCl (centres undefined),Potency,[1],inactive
same,Potency,[2],inactive
same,Potency,[3],inactive
same,Potency,[4],inactive
same,Potency,[5],inactive
same,Potency,[6],inactive
same,Potency,[7],inactive
CCCCOc1cc(C(=O)OCCN(CC)CC)ccc1N,Potency,[1],inactive
same,Potency,[2],inactive
same,Potency,[3],inactive
same,Potency,[4],inactive
same,Potency,[5],inactive
same,Potency,[6],inactive
same,Potency,[7],inactive
NC(=O)NNc1ccccc1,Potency,[1],inactive
same,Potency,[2],inactive
same,Potency,[3],inactive
same,Potency,[4],inactive
same,Potency,[5],inactive
same,Potency,[6],inactive
same,Potency,[7],inactive
NCC(=O)CCC(=O)O,Potency,[1],inactive
same,Potency,[2],inactive
same,Potency,[3],inactive
same,Potency,[4],inactive
same,Potency,[5],inactive
same,Potency,[6],inactive
same,Potency,[7],inactive
CC(C)(C)NCC(O)COc1ccc(NC(=O)NC2CCCCC2)cc1 (centres undefined),Potency,[1],inactive
same,Potency,[2],inactive
same,Potency,[3],inactive
same,Potency,[4],inactive
same,Potency,[5],inactive
same,Potency,[6],inactive
same,Potency,[7],inactive
C=CCn1c(=O)n([C@@H]2O[C@H](CO)[C@@H](O)[C@H]2O)c2nc(N)[nH]c(=O)c21,Potency,[1],inactive
same,Potency,[2],inactive
same,Potency,[3],inactive
same,Potency,[4],inactive
same,Potency,[5],inactive
same,Potency,[6],inactive
same,Potency,[7],inactive
O=C1O[C@H]([C@@H](O)CO)C(O)=C1O,Potency,[1],inactive
same,Potency,[2],inactive
same,Potency,[3],inactive
same,Potency,[4],inactive
same,Potency,[5],inactive
same,Potency,[6],inactive
same,Potency,[7],inactive
CCCCC/C(C=O)=C\c1ccccc1,Potency,[1],inactive
same,Potency,[2],inactive
same,Potency,[3],inactive
same,Potency,[4],inactive
same,Potency,[5],inactive
same,Potency,[6],inactive
same,Potency,[7],inactive
CCCCCCCCCCCCCCCCCCOCC(O)CO (centres undefined),Potency,[1],inactive
same,Potency,[2],inactive
same,Potency,[3],inactive
same,Potency,[4],inactive
same,Potency,[5],inactive
same,Potency,[6],inactive
same,Potency,[7],inactive
N[C@@H](CSCCCO)C(=O)O,Potency,[1],inactive
same,Potency,[2],inactive
same,Potency,[3],inactive
same,Potency,[4],inactive
same,Potency,[5],inactive
same,Potency,[6],inactive
same,Potency,[7],inactive
O=C(O)CC(O)C(=O)O (centres undefined),Potency,[1],inactive
same,Potency,[2],inactive
same,Potency,[3],inactive
same,Potency,[4],inactive
same,Potency,[5],inactive
same,Potency,[6],inactive
same,Potency,[7],inactive
CCCCCCCCCCCCOS(=O)(=O)O,Potency,[1],inactive
same,Potency,[2],inactive
same,Potency,[3],inactive
same,Potency,[4],inactive
same,Potency,[6],inactive
same,Potency,[7],inactive
CN1CCCCC1CCN1c2ccccc2Sc2ccc(S(C)=O)cc21 (centres undefined),Potency,[1],inactive
same,Potency,[2],inactive
same,Potency,[3],inactive
same,Potency,[4],inactive
same,Potency,[6],inactive
same,Potency,[7],inactive
O=C1c2c(O)cccc2Cc2cccc(O)c21,Potency,[1],inactive
same,Potency,[2],inactive
same,Potency,[3],inactive
same,Potency,[4],inactive
same,Potency,[5],inactive
same,Potency,[6],inactive
same,Potency,[7],inactive
CC1(C)S[C@@H]2[C@H](NC(=O)Cc3ccccc3)C(=O)N2[C@H]1C(=O)O (tested in a mixture with another compound),Potency,[1],inactive
same,Potency,[2],inactive
same,Potency,[3],inactive
same,Potency,[4],inactive
same,Potency,[5],inactive
same,Potency,[6],inactive
same,Potency,[7],inactive
NCCNCCNCCNCCN,Potency,[1],inactive
same,"activity change, negative = inhibition",[2],-10.7% [at 9.2 µM]
same,"activity change, negative = cytotoxic",[3],6.7% [at 9.17 µM]
same,"activity change, negative = cytotoxic",[4],-7.74% [at 9.22 µM]
same,"activity change, negative = cytotoxic",[5],0.237% [at 9.22 µM]
same,"activity change, negative = cytotoxic",[6],0.711% [at 9.22 µM]
same,"activity change, negative = cytotoxic",[7],-17.1% [at 9.22 µM]
